This is an account of results in paper PMC4552634, “A New Set of Chemical Starting Points with Plasmodium falciparum Transmission-Blocking Potential for Antimalarial Drug Discovery” (PLoS ONE, 2015).

Each structure is given as a SMILES string. Among all 13,000 compounds or so, about 3,200 (25%) showed an effect of 50% or more. The list shows a part of the results.

The assay relates to P. falciparum stage V gametocytes. The arrangement: BacTiter-Glo ATP luminescence viability of purified stage V gametocytes in 384-well plates, per cent inhibition versus DMSO. The conditions noted are these: 48 h, 5 µM; inhibitor.
For `COC(=O)c1ccc(CC(C)NCC(O)c2cccc(C(F)(F)F)c2)cc1C` (centres unmarked) [TCMDC-131470], the % Inhibition – broadly, the change of the read-out against control, counted positive when it falls – is on record as 8.047%.
Consider `CC1CCN(CCCNc2ccc(C(=O)Nc3ccc(C(F)(F)F)cc3)cc2[N+](=O)[O-])CC1` [TCMDC-125683], for which the “% Inhibition” value came out at 88.85%.
For `COc1ccc(CNCCCCCCCNCc2ccc(Cl)c(Cl)c2)cc1Cl` [TCMDC-140366], the “% Inhibition” value was 13.21%.
Take `CN1CCN(CC2(Nc3nccc(NCc4ccc(Cl)cc4Cl)n3)CCCCC2)CC1` [TCMDC-135114]: the “% Inhibition” value is listed as 73.23%.
In the case of `COc1ccc(Cn2c(Nc3cccc(C(F)(F)F)c3)nc3cc(C(=O)NCCN4CCCC4)cnc32)cc1Cl` [TCMDC-138555], the “% Inhibition” value was 60.89%.
As to `CN(c1cc(NC(=O)c2cccs2)ccn1)C1CCN(Cc2ccccc2)CC1` [TCMDC-135006], the “% Inhibition” value turned out to be 1.42%.
To `C=CCN1C(=O)C(C(C)=O)=C(O)C1c1ccccc1` (centres unmarked) [TCMDC-131675] belongs 0.4612%; to `N#Cc1ccc2c(c1)CN(C1CCC(NC(=O)C3=Cc4cc(Cl)ccc4OC3)CC1)CCC2` (centres unmarked) [TCMDC-133501], -19.21%; to `CC(C)/C(=C(/F)CN1C(=O)C(NC(=O)c2cc3ccccc3[nH]2)C(=O)N(c2ccccc2)c2ccccc21)c1ccccc1` (stereo not drawn) [TCMDC-131897], 34.22%.
To `COc1ccc(CNCc2ccc(-c3cccc(-c4nc5cccc(C)c5[nH]4)c3)cc2)cc1.O=C(O)C(F)(F)F` [TCMDC-132729] belongs 40.55%; to `COc1ccc(CCNCCCCCCNCCc2ccc(Cl)c(Cl)c2)cc1OC` [TCMDC-131275], 106.4%.
With `Cc1ccc(NC(=O)c2ccc3ncccc3c2)cc1OC1CCN(Cc2ccco2)C1` (centres unmarked) [TCMDC-133985], the “% Inhibition” value was found to be 61.5%.
With `CCc1ccc(CN2CCC(C(=O)Nc3ccc(-c4nc5ccccc5[nH]4)cc3)CC2)o1` [TCMDC-124686], the “% Inhibition” value was determined as -27.59%.
Under `CC(=O)N(Cc1ccccc1-c1cccc(CNCCc2ccccc2)c1)C1CCN(Cc2ccccc2)CC1` [TCMDC-140524] stands 45.75%.
`COCCNCc1cccc(-c2cccc(CN(C(=O)Nc3ccccc3)C3CCN(Cc4ccccc4)CC3)c2)c1` [TCMDC-140586]: the “% Inhibition” value is 56.29%.
For the compound `O=c1cc(NCCCNCc2cc(Cl)c(Cl)cc2Cl)[nH]c2ccccc12` [TCMDC-139631], the “% Inhibition” value is on record as -58.3%.
In the case of `CCCCCCNCCOc1ccc(-c2nc(-c3ccccc3)c(-c3ccccc3)[nH]2)cc1` [TCMDC-137684], the “% Inhibition” value was 76.06%.
In the case of `COc1ccc(-n2cc(CNCCCn3ccnc3)c(-c3cccc(F)c3)n2)cc1` [TCMDC-124651], the “% Inhibition” value was determined as 46.38%.
To `O=C(/C=C/c1ccc(Cl)c(Cl)c1)NCCCCCN1CCCN(C(=O)Nc2cc(Cl)nc(Cl)c2)CC1` [TCMDC-135888] belongs -3.146%; to `CC[C@H](C)CNC(=O)c1cccc(-c2ccc(CN3CCC(N4CCCC4)CC3)cc2)n1` [TCMDC-134249], 57.67%.
To `Cc1[nH]c(C)c(-c2ccc(OCCn3cnc(Cl)c3Cl)cc2)c(=O)c1Br` [TCMDC-134570] belongs -18.53%.
Take `CCCCCCCc1cc(O)c2c3c(c(=O)oc2c1)CN(C)CC3` [TCMDC-124145]: the “% Inhibition” value came out at 8.32%.
As to `CC(C)(C)c1nn(-c2ccccc2)c2[nH]c(=O)c(CNCc3ccc4c(c3)OCO4)cc12` [TCMDC-123910], the “% Inhibition” value is given as 11.81%.
Regarding `O=C(Nc1ccc(C(=O)Oc2ccc(-c3ccccc3)cc2)cc1)N[C@@H](Cc1ccc(O)cc1)C(=O)NC1CCN(Cc2ccc(O)cc2)C1` (stereo partly drawn) [TCMDC-135361], the “% Inhibition” value is listed as -42.48%.
Under `O=C(CSc1ccccn1)Nc1c(F)cccc1F` [TCMDC-123935] stands 16.99%; under `CC[C@H]1CN2CC[C@@H]1C[C@H]2[C@H](O)c1ccnc2ccc(Cl)cc12` [TCMDC-141353], -5.728%.
`COc1ccc(CNc2nccc3ccc(-c4ccc5nccn5c4)cc23)cc1` [TCMDC-133417]: the “% Inhibition” value is listed as -35.58%.
To `CN(C)Cc1c(O)ccc2[nH]c(-c3ccc(F)cc3F)nc12` [TCMDC-136534] belongs 71.11%.
To `CC(Cc1ccc(OCCN2CCN(c3cccc(Cl)c3)CC2)cc1)NCC(O)c1cccc(Cl)c1` (stereo not drawn) [TCMDC-131533] belongs 18.65%; to `CC(=O)Nc1ccc(OCCN(Cc2ccccc2C(F)(F)F)c2ccc(C#N)c(C(F)(F)F)c2)cc1` [TCMDC-132802], 0.1764%; to `COc1cc2c(cc1O)[C@@H]1[C@H](O)[C@@H](O)C=C3CCN(C2)[C@H]31` [TCMDC-132036], 63.23%.
Under `CC(=O)N(Cc1ccccc1-c1ccc(CNCCc2ccccc2)cc1)C1CCN(Cc2ccccc2)CC1` [TCMDC-140525] stands 102.9%.
Consider `CC(C)[C@H](NC(=O)c1ccc(O)c(-c2ccc(Cl)c(Cl)c2)c1)C(=O)NC1CCCCCC1` [TCMDC-140844], for which the “% Inhibition” value is recorded as 10.04%.
To `O=C(Nc1ccc(N2CCCCC2)c(Cl)c1)c1ccco1` [TCMDC-124392] belongs 30.55%; to `N#Cc1ccc(NC(=O)Nc2ccc3c(c2)CCN(C2CCC2)CC3)cc1` [TCMDC-135861], 25.77%; to `COc1ccc(-c2ccccc2CNC2Cc3ccccc3C2)cc1S(=O)(=O)NCCN1CCCC1` [TCMDC-132211], 56.67%.
Under `CCc1c(CCNCCCCCCNCCc2ccc(OC)c(OC)c2CC)ccc(OC)c1OC` [TCMDC-132047] stands 111.8%; under `O=C(NCCCCN1CCC(O)(c2ccc(Cl)cc2)CC1)c1ccc(Br)cc1` [TCMDC-131982], -5.43%; under `CCN(CCCN1CCCC1)c1cc(C)nc(Nc2ccc(Cl)cc2)n1` [TCMDC-137224], 44.32%.
To `COc1cccc2cc(C(=O)N[C@@H](CC(C)C)C(=O)N[C@H](/C=N/NC(=O)N3CCN(C)CC3)CCc3ccccc3)oc12` [TCMDC-136052] belongs 37.67%; to `COc1ccccc1N1CCN(CCCCNC(=O)c2ccc(NC(=O)c3ccc(C(F)(F)F)cc3)cc2)CC1` [TCMDC-138110], -20.18%.
`Cc1nc(-c2cccc3c(NC(=O)N4CCc5cc6nccc(N7CCN(C)CC7)c6cc54)cccc23)no1` [TCMDC-139370]: the “% Inhibition” value was -51.93%.
On to `CC(C)(C)c1ccc(C(=O)Nc2ccc(NC(=O)c3ccc([N+](=O)[O-])o3)cc2)cc1` [TCMDC-123733], for which the “% Inhibition” value stood at -4.108%.
For the compound `Cc1nc(N)nc(N)c1-c1cc(Cl)c(Cl)c(Cl)c1` [TCMDC-137398], the “% Inhibition” value was found to be 11.14%.
